Measurements as given in PubChem BioAssay (NCATS).
Calls of active or inactive are those of the source. A call without a number means that no potency is given here. Calls come from the whole dose curve; as a rule, active = well fitted inhibition curve with a large enough effect; inconclusive = small, poorly fitted or top-dose-only effect; inactive = flat fitted curve, though single readings scatter.

Biological target: Luciferin 4-monooxygenase (Photinus pyralis) (UniProt P08659)
Assay: Primary firefly luciferase (FLuc) qHTS assay for identification of artifact compounds. (AID 1845220); note: nearly all actives have a fitted effect of over 60% in size
Settings: purified firefly luciferase, luminescence, 5 min; series mostly up to 54.1 µM
Summary of the method: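 qHTS, 15 min compound preincubation with substrate (10 uM luciferin, 10 uM ATP) at RT, then 10 nM FLuc; 5 min; luminescence; % inhibition vs no-enzyme/DMSO controls, 4-parameter Hill fit.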
Potency is the fitted concentration of half-maximal effect.

Row | SMILES | Potency | activity change, negative = inhibition | outcome
1 | COC1=CC(=O)O[C@@H](CCc2ccccc2)C1 | inactive |  | 
2 | CN1C(=O)N(c2ccc(C#N)c(C(F)(F)F)c2)C(=O)[C@]1(CO)c1ccccc1 | inactive |  | 
3 | CCCCCCn1c(=O)c(C(=O)Nc2ccc(C(=O)OCCC)cc2)c(O)c2ccccc21 |  | 0.207% [at 11.6 µM] (inactive) | 
4 | CO[C@@H]1[C@H](O)[C@@H](O[C@@H]2C[C@H]3CC[C@@H]4C(CC[C@]5(C)[C@@H](C6=CC(=O)OC6)CC[C@]45O)[C@@]3(C)[C@H](O)C2)O[C@H](C)[C@@H]1O[C@@H]1O[C@H](CO)[C@@H](O)[C@H](O)[C@H]1O (stereo not given in full) | inactive |  | 
5 | COC1CC(OC2CCC3(C)C(=CCC4C3CCC3(C)C(C(C)OC5OC(COC6OC(CO)C(O)C(O)C6O)C(O)C(O)C5O)CCC43O)C2)OC(C)C1OC1OC(C)C(O)C(OC)C1O (stereo not given) |  |  | inactive [at 11.6 µM]
6 | CO[C@H]1[C@H](O)[C@H](O[C@H]2CC[C@]3(C)C4CC[C@]5(C)[C@H](C6=CC(=O)OC6)CC[C@]5(O)C4CC[C@@H]3C2)O[C@@H](C)[C@@H]1O (stereo not given in full) | 7.38 µM (active) |  | 
7 | O=C(O)c1ccnc2cc(C(OCCN3CCCCC3)c3ccccc3Cl)[nH]c12 (stereo not given) | inactive |  | 
8 | COc1cc(C)[nH]c(=O)c1CNC(=O)c1c(C)n([C@H](C)C2CCOCC2)c2ccccc12 | inactive |  | 
9 | CN1CCCC1CCOC(c1cc2nccc(C(=O)O)c2[nH]1)c1ccccc1Cl (stereo not given) | inactive |  | 
10 | COC1CC(O[C@H]2CC[C@]3(C=O)C4CC[C@]5(C)[C@@H](C6=CC(=O)OC6)CC[C@]5(O)[C@@H]4CC[C@]3(O)C2)OC(C)C1O[C@@H]1O[C@H](CO)[C@@H](O)[C@H](O)[C@H]1O (stereo not given in full) | inactive |  | 
